ELG1 genotox = induces genotoxicity in HEK293T cells with luciferase-tagged ELG1 | HEK293T ELG1-luciferase reporter, luminescence, 16 h | 330,000 tested, 1.3% active | Potency, µM (top dose mostly 46 µM), for the others: at the top dose activity change, positive = activation, actives largely listed as activators | AID 504466; further: % of control where 0% means no effect; nearly all actives have a fitted effect of over 60% in size
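DMSO vehicle served as control against compound-treated ELG1-luciferase HEK293T cells; exposure lasted 16 hr at 37 °C and 5% CO2, followed by ONE-Glo luminescence detection after 30 min.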
ELG1 DNA repair = inhibitors of ELG1-dependent DNA repair in HEK293T cells. Potency, µM (series often up to 46.1 µM), inactives show at the highest dose activity change, negative = inhibition, actives largely listed as inhibitors. HEK293T ELG1-luciferase reporter, luminescence, 16 h; DNA damage induced by 5-fluorouridine. 330,000 tested, 2.3% active; further: on the % scale 0 is the no-effect control and ±100 the full control effect; nearly all actives have a fitted effect of over 55% in size
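5-Fluorouridine DNA damage + compound/DMSO, 2,000 cells/well, 16 h, 37 °C/5% CO2. ONE-Glo, 30 min RT, luminescence. Readout = decrease in reporter signal.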
SMN2 splice up = enhancers of SMN2 splice variant expression; HEK293 SMN2-luciferase splicing reporter, luminescence, 30-36 h; Potency, µM (doses to about 46.1 µM), inactives show at the top dose activity change, positive = activation, hits mostly activators; 210,000 tested, 2.8% active; AID 1458; further: % of control where 0% means no effect; nearly all actives have a fitted effect of over 55% in size
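qHTS luciferase splicing reporter: luminescence rises when SMN2 exon 7 is included in transfected HEK293 cells. Compound exposure lasted 30-36 h at 37C, with 4.5 mM final sodium butyrate as control, followed by a ONE-Glo read.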
FLuc counter = firefly luciferase modulation, counter-screen for miR-21 project; P08659; purified FLuc, Km substrates, luminescence inhibition; Potency, µM (doses to about 57.5 µM), for inactives: at the top dose activity change, negative = inhibition, hits mostly inhibitors; 360,000 tested, 6.9% active; AID 588342;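 further: plate controls were vehicle for no effect and reference inhibitor for full effect; nearly all actives have a fitted effect of over 55% in size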
Target sequence (P08659 whole entry, looked up): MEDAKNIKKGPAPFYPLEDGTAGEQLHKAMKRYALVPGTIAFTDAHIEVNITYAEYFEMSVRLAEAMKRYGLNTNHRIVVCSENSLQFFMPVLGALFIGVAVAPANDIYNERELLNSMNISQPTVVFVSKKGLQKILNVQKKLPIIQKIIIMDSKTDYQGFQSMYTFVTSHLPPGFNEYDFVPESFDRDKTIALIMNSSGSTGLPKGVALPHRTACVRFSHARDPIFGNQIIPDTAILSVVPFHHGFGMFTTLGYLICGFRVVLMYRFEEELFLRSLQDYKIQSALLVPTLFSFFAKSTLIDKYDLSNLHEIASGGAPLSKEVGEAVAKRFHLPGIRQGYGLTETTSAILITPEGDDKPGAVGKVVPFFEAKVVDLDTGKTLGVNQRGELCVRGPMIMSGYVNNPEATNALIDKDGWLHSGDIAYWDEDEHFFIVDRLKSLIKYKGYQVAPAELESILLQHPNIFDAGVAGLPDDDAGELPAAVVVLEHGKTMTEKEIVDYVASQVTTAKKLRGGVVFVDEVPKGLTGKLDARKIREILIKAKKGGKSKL
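Biochemical qHTS of compounds, final roughly 60 µM downward over six points, against 10 nM purified firefly luciferase using Km concentrations of substrates (10 uM D-luciferin, 10 uM ATP) in Tris acetate pH 7.5 buffer; luminescence output.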
Rab9 prom act = activators of Rab9 promoter. Potency, µM (highest dose often 9.22 µM), without a hit: top-dose activation, negative = inhibition, hits mostly activators. 320,000 tested, 2.8% active. Huh7 Rab9 promoter-luciferase reporter, luminescence, 24 h. AID 485297; further: % of control where 0% means no effect; nearly all actives have a fitted effect of over 60% in size
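Cells were plated at 1500 per well in reduced-serum medium with 10% FBS and left 2 h. Compound in DMSO was then added for 24 h at 37 °C. Reporter signal was read by luminescence after 10 min with luciferase detection reagent.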
NPC1 prom act = activators of NPC1 promoter | Huh7 NPC1 promoter luciferase reporter, 24 h | Potency, µM (series often up to 9.22 µM), without a hit: at the highest dose activation, actives largely listed as activators | 320,000 tested, 2.4% active | AID 485313; further: % of control where 0% means no effect; nearly all actives have a fitted effect of over 60% in size
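Luciferase expression driven by the NPC1 promoter was measured in stably transfected Huh7 cells after a 24 h compound incubation, using a luciferase reagent and a luminescence read.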
Starred values were filed as active, the others as inactive. This is a sample that favours compounds with a hit; in the whole collection about 9.2% have one here. The call rests on the fitted dose curve; in most records, active means well fitted curve in the direction sought with a large enough effect; inconclusive means small, poorly fitted or top-dose-only effect, or another doubt; inactive means no such curve, though single readings can be large; an effect the other way counts as inactive or inconclusive. Potency means the concentration at half of the fitted maximal effect.

How did CCOC(=O)C(=O)Cc1nc2ccccc2s1 do in these assays?
ELG1 genotox: 2.3%; ELG1 DNA repair: 9.5%; FLuc counter: 19µM*; Rab9 prom act: 12.2%; NPC1 prom act: 2.7%

Results for CCOC(=O)N/N=C\c1ccccc1OC/C=C/c1ccccc1 ?
ELG1 genotox: inconclusive; ELG1 DNA repair: inconclusive; FLuc counter: 4.26µM*; Rab9 prom act: 24.3%; NPC1 prom act: inconclusive

Results for CSc1ccc(C(C(C(=O)c2cccs2)N2CCOCC2)N2CCOCC2)cc1 (configuration not stated) ?
ELG1 genotox: -1.3%; ELG1 DNA repair: -11.2%; SMN2 splice up: 13.8%; FLuc counter: 26.9µM*; Rab9 prom act: -1.4%; NPC1 prom act: 2.5%

What do the screens show for `COc1cccc(-n2c(=O)c3c(C)c(C)sc3n(CC(=O)NCCc3ccc(OC)c(OC)c3)c2=O)c1`?
SMN2 splice up: -6.4%; FLuc counter: -2.3%

Results for COc1ccc(/C(C)=N/Nc2nc3ccccc3n3cnnc23)cc1OC ?
ELG1 genotox: -0.9%; ELG1 DNA repair: inconclusive; FLuc counter: 10.7µM*; Rab9 prom act: 9.1%; NPC1 prom act: 3.8%

How did Cc1c(O)ccc2c(CN3CCN(C/C=C/c4ccccc4)CC3)cc(=O)oc12 do in these assays?
ELG1 genotox: -1.8%; ELG1 DNA repair: 18.3µM*; FLuc counter: 4.3%; Rab9 prom act: -5.6%; NPC1 prom act: -0.5%

How did CCOC(=O)COc1ccccc1C1Nc2ccccc2C(=O)N1c1cccc(Cl)c1 (configuration not stated) do in these assays?
ELG1 genotox: inconclusive; ELG1 DNA repair: inconclusive; SMN2 splice up: 20µM*; FLuc counter: -14.1%; Rab9 prom act: 2.82µM*; NPC1 prom act: inconclusive

Results for Cc1ccc(C(=O)NNC(=O)c2ccccc2)cc1S(=O)(=O)N1CCCCC1 ?
ELG1 genotox: 2.8%; ELG1 DNA repair: 1.0%; FLuc counter: 21.3µM*; Rab9 prom act: -5.1%; NPC1 prom act: 0.5%

How did Cc1ccc(C(=O)Nc2cccc(S(=O)(=O)N3CCOCC3)c2)cc1[N+](=O)[O-] do in these assays?
ELG1 genotox: -4.5%; ELG1 DNA repair: inconclusive; FLuc counter: -0.7%; Rab9 prom act: 0.0%; NPC1 prom act: 3.1%

What do the screens show for `O=C(OCc1nc2ccccc2s1)c1ccco1`?
ELG1 genotox: inconclusive; ELG1 DNA repair: inconclusive; SMN2 splice up: 20.0%; FLuc counter: 6.75µM*; Rab9 prom act: -1.8%; NPC1 prom act: 9.8%

Results for COC(=O)c1sccc1NC(=O)c1cccnc1 ?
SMN2 splice up: -6.7%; FLuc counter: 6.3%

How did CCc1noc(C)c1C(=O)Nc1nc2ccc(F)cc2s1 do in these assays?
ELG1 genotox: 9.4%; ELG1 DNA repair: inconclusive; FLuc counter: 16.9µM*; Rab9 prom act: inconclusive; NPC1 prom act: inconclusive

How did COc1cc(C(=O)NNC(=O)c2cc(S(=O)(=O)N(C)C)ccc2N2CCCC2)cc(OC)c1OC do in these assays?
ELG1 genotox: 0.0%; ELG1 DNA repair: inconclusive; FLuc counter: -6.8%; Rab9 prom act: 3.1%; NPC1 prom act: 0.2%

How did CCN1CCN(C(=S)Nc2sc(C)c(-c3ccccc3)c2C(=O)OC)CC1 do in these assays?
ELG1 genotox: -6.9%; ELG1 DNA repair: 16.4µM*; FLuc counter: -2.6%; Rab9 prom act: -5.8%; NPC1 prom act: -3.2%

Results for CC(C)CC1NC(=O)c2ccccc2-n2c1nc1ccccc1c2=O (configuration not stated) ?
ELG1 genotox: 5.2%; ELG1 DNA repair: inconclusive

How did COc1ccc(C(C(=O)NC2CCCC2)N(C(=O)CNC(=O)c2ccco2)c2cccnc2)cc1 (configuration not stated) do in these assays?
ELG1 genotox: 5.1%; ELG1 DNA repair: 6.6%; FLuc counter: 2.4%; Rab9 prom act: 0.4%; NPC1 prom act: -3.8%
